Compounds without any hit were thinned out: in the full panel of roughly 83,000, 20% have a hit.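 The test compound was applied at a single concentration to cells in 96-well plates for 48 hours, and percent growth was recorded.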 Unmarked numbers belong to inactive results. The source made the active and inactive calls. How the source made its calls: active means growth percent below 10; inactive means the rest.

Test systems include T-47D breast; BT-549 breast; MDA-MB-435 melanoma; SW-620 colon; MCF7 breast; HCT-116 colon; HCC-2998 colon; KM12 colon.
What all share (assay): NCI-60 one-dose screen, 48 h (100 = growth as untreated, 0 = no growth, -100 = all killed)
Holding throughout (conditions): 10 µM unless noted

As for `Cc1c(NC(=O)c2sc3nc4c(cc3c2N)CN(Cc2ccccc2)CC4)cccc1C(F)(F)F`, the growth with T-47D breast is 48.9%; in the assay with BT-549 breast, 49.2%; with MDA-MB-435 melanoma, 13.1%; in the assay with SW-620 colon it was 19.3%; in the assay with MCF7 breast, 16.4%; with HCT-116 colon, 19.5%. Further, the growth with HCC-2998 colon is 64.7%; in the assay on KM12 colon, 27%.

Consider `CCOc1ccc(Cc2nccc3cc(OCC)c(OCC)cc23)cc1OCC`, for which the growth was 39.1% in the assay on T-47D breast; 49.1% with BT-549 breast; 60.2% in the assay on MDA-MB-435 melanoma; 39.1% with SW-620 colon; 72.7% with MCF7 breast; 26.5% in the assay with HCT-116 colon. Further, the growth in the assay with HCC-2998 colon is 52.2%; in the assay on KM12 colon, 49.3%.

As to `COc1ccc(Cl)cc1NC(=O)c1cc2c([nH]1)-c1nc(NC(=O)C(C)(C)C)sc1CC2`, the growth was 71.3% in the assay with T-47D breast; 71.7% in the assay with BT-549 breast; 91% in the assay on MDA-MB-435 melanoma; 62.6% in the assay on SW-620 colon; 52.1% with MCF7 breast; 12.4% with HCT-116 colon. The growth with HCC-2998 colon was 96.5%; in the assay with KM12 colon it was 83.2%.

Turning to `O=C(NCCNc1nccc(-c2c(-c3cccc(O)c3)nc3sccn23)n1)c1ccc(N2CCOCC2)c(C(F)(F)F)c1`, the growth was 60.1% in the assay on T-47D breast; 53.8% with BT-549 breast; 20.9% in the assay with MDA-MB-435 melanoma; 111% in the assay with SW-620 colon; 58.7% in the assay with MCF7 breast; 60.2% in the assay on HCT-116 colon. In addition, the growth in the assay on HCC-2998 colon was 106%; in the assay with KM12 colon, 77.5%.

For `CC(=O)N1N=C2N(Cc3ccccc3)C(=O)c3c(sc4c3CCCC4)N2C1c1cn(-c2ccccc2)nc1-c1ccc(Cl)cc1` (configuration not stated), the growth with T-47D breast was 80.8%; with BT-549 breast it was 99.5%; in the assay on MDA-MB-435 melanoma, 95.4%; in the assay with SW-620 colon, 103%; with MCF7 breast, 92.4%; in the assay on HCT-116 colon it was 96.8%. In addition, the growth in the assay with HCC-2998 colon was 112%; in the assay on KM12 colon, 98%.

Turning to `CC1(C)CC(=O)C2=C(C1)OC1=C(C(=O)CC(C)(C)C1)C2c1ccc(OCc2cn(-c3ccc(F)cc3F)nn2)cc1`, the growth in the assay with T-47D breast was 98.5%; in the assay with BT-549 breast, 110%; in the assay with MDA-MB-435 melanoma it was 92.4%; in the assay on SW-620 colon it was 118%; with MCF7 breast it was 87.2%; in the assay with HCT-116 colon, 91.9%. Moreover, the growth in the assay on HCC-2998 colon is 122%; in the assay with KM12 colon it was 90.2%.

Consider `Cc1[nH]n(C(=O)c2ccncc2)c(=O)c1N=Nc1ccc(S(=O)(=O)Nc2ccncn2)cc1`, for which the growth is 113% in the assay with T-47D breast; 127% with BT-549 breast; 117% in the assay with MDA-MB-435 melanoma; 108% with SW-620 colon; 102% in the assay on MCF7 breast; 92.6% in the assay with HCT-116 colon. The growth is 113% in the assay with HCC-2998 colon and 109% in the assay on KM12 colon.

`Cn1c2ccccc2c2ssc(=S)c21`: the growth in the assay on T-47D breast was 87.3%; in the assay on BT-549 breast, 110%; in the assay with MDA-MB-435 melanoma, 91.7%; in the assay on SW-620 colon it was 105%; with MCF7 breast it was 92.9%; with HCT-116 colon, 101%. Also, the values for the growth in the assay on HCC-2998 colon and with KM12 colon were 101% and 99.7%, respectively.

Regarding `N#Cc1c2c(c(N)[nH]c1=O)C(=O)NC2(O)c1ccccc1` (configuration not stated), the growth was 103% with T-47D breast; 105% with BT-549 breast; 109% in the assay on MDA-MB-435 melanoma; 111% in the assay with SW-620 colon; 99.6% in the assay on MCF7 breast; 104% with HCT-116 colon. In addition, the growth with HCC-2998 colon was 101%; in the assay on KM12 colon it was 102%.

For the compound `C=C1c2c(Cl)ccc(O)c2C(O)=C2C(=O)[C@]3(O)C(O)=C(C(N)=O)C(=O)[C@@H](N(C)C)[C@@H]3[C@@H](O)[C@H]12`, the growth is 21.8% in the assay with T-47D breast; -19.7% (active) in the assay on BT-549 breast; 12.7% with MDA-MB-435 melanoma; 16.4% in the assay on SW-620 colon; 29.8% in the assay on MCF7 breast; 2.75% (active) in the assay on HCT-116 colon. The growth in the assay on HCC-2998 colon is 8.18% (active); with KM12 colon, 1.27% (active).

`Nn1c(CN2CCN(c3cc4c(cc3F)c(=O)c(C(=O)O)cn4C3CC3)CC2)n[nH]c1=S`: the growth is 98.3% in the assay on T-47D breast; 112% with BT-549 breast; 97.9% in the assay with MDA-MB-435 melanoma; 105% in the assay with SW-620 colon; 93.4% with MCF7 breast; 102% in the assay on HCT-116 colon. Moreover, the growth in the assay on HCC-2998 colon is 92.7%; in the assay with KM12 colon, 103%.

Consider `OCc1cn(-c2ccc(Cl)cc2)nc1-c1ccc(O)cc1`, for which the growth is 85.3% in the assay with T-47D breast; 86.1% in the assay with BT-549 breast; 88.9% in the assay on MDA-MB-435 melanoma; 112% in the assay on SW-620 colon; 90.4% in the assay on MCF7 breast; 96.9% in the assay on HCT-116 colon. Moreover, the growth in the assay on HCC-2998 colon was 103%; with KM12 colon it was 90.9%.

`O=C1COc2ccccc2C(=O)N1CCCCN1CCCCC1`: the growth with T-47D breast was 51.3%; in the assay with BT-549 breast, 78.7%; in the assay on MDA-MB-435 melanoma, 104%; with SW-620 colon, 84.6%; with MCF7 breast it was 79.6%; in the assay on HCT-116 colon, 57.8%. Further, the growth is 109% with HCC-2998 colon and 90.2% in the assay with KM12 colon.

With `COc1ccc(-c2nn(-c3ccc(NC(=O)Nc4ccc(Cl)c(C(F)(F)F)c4)cc3)cc2-c2ccncc2)cc1Cl`, the growth in the assay with T-47D breast was 24.7%; with BT-549 breast it was 0.583% (active); with MDA-MB-435 melanoma it was -16.6% (active); in the assay on SW-620 colon, 3.24% (active); with MCF7 breast, 7.96% (active); with HCT-116 colon it was -7.68% (active). Moreover, the growth in the assay on HCC-2998 colon is 11.3%; with KM12 colon, 0.474% (active).

(Values after PubChem BioAssay (NCI).)
